This is an account of results in PubChem BioAssay (NCATS).

Values joined by “and” are separate entries in the source; they are usually repeats but may differ in a detail not shown here. Equal values may be shown once. Inconclusive results are not listed. Active and inactive are the calls of the source. Unless noted, calls come from the whole dose curve.

Assay [1] is described as follows: qHTS assay for small molecule agonists of retinoid X receptor alpha signaling (AID 588544). The note with it: HEK293T RXRa-UAS-bla, beta-lactamase reporter, 18 h; 530 nm emission. (In qHTS, concentration-response curves come from the screen itself.)
Assay [2] addresses Retinoic acid receptor RXR-alpha (Homo sapiens) (UniProt P19793). Described as above. The note with it: HEK293T RXRa-UAS-bla, beta-lactamase reporter, 18 h; series mostly up to 76.7 µM.
For assay [3], the target named is Thyroid hormone receptor beta (Homo sapiens) (UniProt P10828). The assay can be described thus: qHTS assay for small molecule agonists of thyroid hormone receptor beta signaling (AID 588545). The note with it: TR-UAS-bla GripTite HEK 293, beta-lactamase ratio, agonist mode, 18 h, percent of T3 response, DMSO as zero; series mostly up to 76.7 µM. In a few lines: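 HEK 293 TR-UAS-bla; agonist mode; 18 hrs, 37 C; CCF4, ex 405/em 460 and 530 nm; norm. T3 10 nM = 100%, DMSO = 0%; Hill fit → EC50, efficacy.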
Thyroid hormone receptor beta (Homo sapiens), sequence (P10828 whole entry, looked up): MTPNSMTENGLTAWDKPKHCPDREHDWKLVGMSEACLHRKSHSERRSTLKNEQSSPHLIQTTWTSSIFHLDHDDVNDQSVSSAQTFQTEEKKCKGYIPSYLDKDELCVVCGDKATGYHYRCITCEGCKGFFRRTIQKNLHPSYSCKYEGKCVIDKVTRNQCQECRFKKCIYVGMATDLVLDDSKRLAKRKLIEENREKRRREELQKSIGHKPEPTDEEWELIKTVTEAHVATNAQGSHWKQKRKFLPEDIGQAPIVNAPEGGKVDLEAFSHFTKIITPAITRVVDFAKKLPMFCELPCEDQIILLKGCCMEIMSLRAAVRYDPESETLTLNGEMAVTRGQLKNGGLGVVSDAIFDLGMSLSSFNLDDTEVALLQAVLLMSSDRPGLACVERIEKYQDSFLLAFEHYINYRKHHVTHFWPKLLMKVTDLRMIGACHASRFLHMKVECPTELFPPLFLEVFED

Assay [4] in a line: qHTS assay for small molecule antagonists of retinoid X receptor alpha signaling (AID 588546; active = well fitted inhibition curve with a large enough effect in the signal ratio, with a control signal flat, not every such curve was filed as active; the % refers to the signal ratio; note: potency is the fitted concentration of half-maximal effect;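 for max response: cells stimulated with 9-cis-retinoic acid as agonist; % is set by controls: 0 for no effect and ±100 for the full control effect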). The note with it: HEK293T RXRa-UAS-bla, beta-lactamase ratio, antagonist mode; measured here: W530 green channel, cytotoxicity proxy. The method, boiled down: (§1)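 Beta-lactamase reporter inhibition, read as CCF4 fluorescence ratio (ex 405, em 460/530 nm) after 2 h at RT. HEK293T UAS-bla cells, 2500/well, were stimulated with 9-cis-RA at 500 or 100 nM final alongside test compound for 18 h at 37 C.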

For assay [5], the target named is Retinoic acid receptor RXR-alpha (Homo sapiens) (UniProt P19793). Described as above. The note with it: HEK293T RXRa-UAS-bla, beta-lactamase ratio, antagonist mode. In a few lines: as §1
Retinoic acid receptor RXR-alpha (Homo sapiens), sequence (P19793 whole entry, looked up): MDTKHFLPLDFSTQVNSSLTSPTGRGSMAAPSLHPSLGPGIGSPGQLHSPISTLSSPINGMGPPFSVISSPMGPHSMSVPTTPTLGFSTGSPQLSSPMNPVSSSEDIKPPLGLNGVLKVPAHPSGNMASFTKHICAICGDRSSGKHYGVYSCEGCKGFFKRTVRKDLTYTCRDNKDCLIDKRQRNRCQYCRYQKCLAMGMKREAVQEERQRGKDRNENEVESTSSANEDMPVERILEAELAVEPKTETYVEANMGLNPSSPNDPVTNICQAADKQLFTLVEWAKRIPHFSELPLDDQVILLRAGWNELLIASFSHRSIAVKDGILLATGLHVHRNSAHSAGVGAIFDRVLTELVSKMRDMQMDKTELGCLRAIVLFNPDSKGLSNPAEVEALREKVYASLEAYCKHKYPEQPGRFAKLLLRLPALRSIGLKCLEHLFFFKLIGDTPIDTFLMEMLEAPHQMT
For assay [6], the target named is Thyroid hormone receptor beta (Homo sapiens) (UniProt P10828). Briefly: qHTS assay for small molecule antagonists of thyroid hormone receptor beta signaling (AID 588547; active = well fitted inhibition curve with a large enough effect in the signal ratio, with a control signal flat, not every such curve was filed as active; the % refers to the signal ratio;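 note: cells stimulated with 0.4 nM T3 agonist during compound exposure; % is set by controls: 0 for no effect and ±100 for the full control effect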). To be noted: TR-UAS-bla HEK293, beta-lactamase ratio, antagonist mode, 18 h. The method, boiled down: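 TR-UAS-bla GripTite HEK293 cells in 2% charcoal/dextran FBS medium were preincubated 4 h at 37 C, given compound (0.59 nM to 92 uM) plus 0.4 nM T3 (final) for 18 h, then CCF4 for 2 h at RT; Hill fit gave IC50.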

Assay [7] concerns the target Voltage-gated inwardly rectifying potassium channel KCNH2 (Homo sapiens) (UniProt Q12809). The assay can be described thus: qHTS Assay for Small Molecule Inhibitors of the Human hERG Channel Activity (AID 588834; active = well fitted inhibition curve with a large enough effect;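 note: lower thallium flux fluorescence means stronger hERG block; nearly all actives have a fitted effect of over 50% in size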; note: potency is the fitted concentration of half-maximal effect). To be noted: U2OS BacMam hERG, FluxOR thallium flux fluorescence; series mostly up to 46.1 µM. The method, boiled down: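 Homogeneous FluxOR thallium flux assay using hERG-expressing U2OS cells (BacMam). Compound treatment about 10 minutes preceded stimulation; reduced fluorescence taken as channel block.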

The target in assay [8] is Luciferin 4-monooxygenase (Photinus pyralis) (UniProt P08659). Briefly: Biochemical firefly luciferase enzyme assay for NPC (AID 624030; active = well fitted inhibition curve with a large enough effect;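 note: purified P. pyralis luciferase at 10 nM with luciferin and ATP substrate; 0% = DMSO and -100% = full luciferase inhibition by PTC124 control; nearly all actives have a fitted effect of over 70% in size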). The note with it: purified P. pyralis luciferase, luminescence, 5 min; series mostly up to 58.6 µM. In a few lines:
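Counter-screen for direct inhibition of the luciferase enzyme by approved-drug library compounds, run at 10 nM enzyme in 50 mM Tris acetate (final). Luminescence was read within 5 min of enzyme-buffer addition and normalized to PTC124 versus DMSO (0%).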

Assay [9] addresses Vitamin D3 receptor (Homo sapiens) (UniProt P11473). Briefly: qHTS assay for small molecule antagonists of vitamin D receptor signaling (AID 588541).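 Note: receptor activated by calcitriol during compound treatment; % is set by controls: 0 for no effect and ±100 for the full control effect.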 To be noted: HEK293T VDR-UAS-bla, beta-lactamase ratio, antagonist mode; series mostly up to 76.7 µM. In a few lines: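 VDR-UAS-bla HEK293T cells (2000/well, 2% charcoal-stripped FBS) were treated with titrated compounds plus 1-alpha,25-dihydroxyvitamin D3 (50 nM or 3 nM final) for 16 h at 37 C. CCF4 beta-lactamase fluorescence was read; Hill fits gave IC50.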

Assay [10] has the same target. The assay can be described thus: qHTS assay for small molecule agonists of vitamin D receptor signaling (AID 588543).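 Note: 0% = DMSO basal and 100% = reference agonist control.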 The note with it: HEK293T VDR-UAS-bla, beta-lactamase ratio, 16 h; series mostly up to 76.8 µM. The method, boiled down:
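Measured: β-lactamase reporter activity (CCF4, 405 nm excitation, 460/530 nm emission) in HEK293T VDR-UAS-bla cells after 16 h compound exposure at 37 °C. Normalization against 50 nM 1α,25-dihydroxyvitamin D3 and DMSO; Hill-fit EC50.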

Luciferin 4-monooxygenase (Photinus pyralis), sequence (P08659 whole entry, looked up): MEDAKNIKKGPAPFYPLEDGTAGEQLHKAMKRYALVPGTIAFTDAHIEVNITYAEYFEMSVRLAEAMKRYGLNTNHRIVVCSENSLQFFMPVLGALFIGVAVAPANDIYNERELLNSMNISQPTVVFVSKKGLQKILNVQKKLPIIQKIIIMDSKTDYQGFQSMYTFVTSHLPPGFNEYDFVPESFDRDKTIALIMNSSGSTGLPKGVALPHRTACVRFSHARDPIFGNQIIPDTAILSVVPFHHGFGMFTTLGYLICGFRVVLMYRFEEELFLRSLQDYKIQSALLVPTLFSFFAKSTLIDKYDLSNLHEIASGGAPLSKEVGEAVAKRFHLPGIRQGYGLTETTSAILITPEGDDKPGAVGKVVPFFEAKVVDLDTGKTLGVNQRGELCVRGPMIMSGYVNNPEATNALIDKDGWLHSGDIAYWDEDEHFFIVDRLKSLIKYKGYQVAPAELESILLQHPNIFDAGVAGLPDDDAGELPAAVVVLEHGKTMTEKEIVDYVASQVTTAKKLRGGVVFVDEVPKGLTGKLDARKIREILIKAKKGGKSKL
Voltage-gated inwardly rectifying potassium channel KCNH2 (Homo sapiens), sequence (Q12809 whole entry, looked up): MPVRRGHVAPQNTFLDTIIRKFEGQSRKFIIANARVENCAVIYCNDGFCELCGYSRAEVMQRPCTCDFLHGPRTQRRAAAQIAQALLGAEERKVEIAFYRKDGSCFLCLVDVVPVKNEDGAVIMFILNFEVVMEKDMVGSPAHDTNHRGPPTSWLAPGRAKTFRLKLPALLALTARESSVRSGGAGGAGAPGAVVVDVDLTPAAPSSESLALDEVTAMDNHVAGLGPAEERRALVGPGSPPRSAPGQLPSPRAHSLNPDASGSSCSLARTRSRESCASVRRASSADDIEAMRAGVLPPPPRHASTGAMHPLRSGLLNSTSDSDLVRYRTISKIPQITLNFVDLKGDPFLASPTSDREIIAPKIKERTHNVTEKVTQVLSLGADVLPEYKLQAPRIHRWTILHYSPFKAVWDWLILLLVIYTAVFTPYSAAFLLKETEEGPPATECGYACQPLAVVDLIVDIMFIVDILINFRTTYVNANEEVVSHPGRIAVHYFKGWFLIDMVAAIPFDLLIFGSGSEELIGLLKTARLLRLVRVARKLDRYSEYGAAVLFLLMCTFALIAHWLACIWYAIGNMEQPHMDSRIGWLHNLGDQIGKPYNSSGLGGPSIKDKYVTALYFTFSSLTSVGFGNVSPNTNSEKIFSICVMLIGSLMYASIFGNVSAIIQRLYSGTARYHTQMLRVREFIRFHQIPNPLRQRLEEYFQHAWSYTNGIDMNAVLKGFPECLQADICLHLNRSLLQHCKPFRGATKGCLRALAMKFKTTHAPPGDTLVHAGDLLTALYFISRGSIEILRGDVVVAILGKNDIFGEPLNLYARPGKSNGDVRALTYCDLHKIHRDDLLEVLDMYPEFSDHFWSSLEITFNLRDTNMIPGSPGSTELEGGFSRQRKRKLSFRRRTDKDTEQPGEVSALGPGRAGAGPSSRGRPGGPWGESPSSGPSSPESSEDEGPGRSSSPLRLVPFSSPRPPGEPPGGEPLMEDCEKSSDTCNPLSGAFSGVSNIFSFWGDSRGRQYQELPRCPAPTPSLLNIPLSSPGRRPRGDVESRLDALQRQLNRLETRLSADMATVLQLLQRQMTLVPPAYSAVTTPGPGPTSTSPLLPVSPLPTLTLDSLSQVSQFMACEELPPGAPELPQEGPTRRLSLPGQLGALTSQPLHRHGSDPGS
Vitamin D3 receptor (Homo sapiens), sequence (P11473 whole entry, looked up): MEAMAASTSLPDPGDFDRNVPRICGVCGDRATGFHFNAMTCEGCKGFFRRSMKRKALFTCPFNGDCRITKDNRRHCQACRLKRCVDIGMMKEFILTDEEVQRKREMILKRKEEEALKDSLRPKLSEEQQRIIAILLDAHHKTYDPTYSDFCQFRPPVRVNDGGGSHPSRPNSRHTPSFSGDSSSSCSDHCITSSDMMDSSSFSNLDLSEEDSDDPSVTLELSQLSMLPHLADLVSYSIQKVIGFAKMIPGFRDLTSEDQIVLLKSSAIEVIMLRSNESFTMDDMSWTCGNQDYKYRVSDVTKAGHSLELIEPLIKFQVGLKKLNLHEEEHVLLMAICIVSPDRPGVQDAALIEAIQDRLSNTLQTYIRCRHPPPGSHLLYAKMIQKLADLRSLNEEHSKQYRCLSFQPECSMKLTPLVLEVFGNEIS

For the compound `CCCCCCCC/C=C\CCCCCCCC(=O)O`, the max response was -22.4% and -10.3% in [1]; -6.26% and -12.6% in assay [4]; 31.8% (inactive) and 3.81% (inactive) in [5]. Besides, the result in assay [2] and in [3] was inactive. Besides, the activity change % (negative = inhibition) in [6] is -12.5% (inactive). For the same compound, the Potency result in [7] and in assay [8] was “inactive” throughout.
In the case of `CO[C@H](C(=O)[C@@H](O)[C@@H](C)O)C1Cc2cc3cc(O[C@H]4C[C@@H](O[C@H]5C[C@@H](O)[C@H](O)[C@@H](C)O5)[C@@H](O)[C@@H](C)O4)c(C)c(O)c3c(O)c2C(=O)[C@H]1O[C@H]1C[C@@H](O[C@H]2C[C@@H](O[C@H]3C[C@](C)(O)[C@H](O)[C@@H](C)O3)[C@H](O)[C@@H](C)O2)[C@H](O)[C@@H](C)O1` (stereo partly drawn), the Potency result in assay [7] was “inactive”.
As to `CCOc1ccc2c(c1)C(C)=CC(C)(C)N2`, the result in assay [3] was inactive. Besides, in [6], the activity change % (negative = inhibition) is 8.54% (inactive). Also, the Potency entry in assay [7] and in [8] was “inactive” throughout.
With `OCCO[C@@H]1[C@@H](O)[C@H](O)[C@@H](CO)O[C@@H]1O`, the Potency entry in [7] is “inactive”.
For the compound `CC(Oc1ccccc1)C(=O)N[C@@H]1C(=O)N2[C@@H]1SC(C)(C)[C@@H]2C(=O)O` (stereo partly drawn), the Potency entry in assay [7] was “inactive”.
For `CC(C)=O`, the result in assay [9], in assay [10], in [2] and in assay [3] was inactive. Moreover, the max response is 9.06% in [1], 9.42% in [4] and 3.03% (inactive) in assay [5]. The activity change % (negative = inhibition) in assay [6] is -5.42% (inactive). For the same compound, the Potency entry in assay [7] and in [8] was “inactive” throughout.
For `CC(C)(C)NC(=O)[C@@H]1C[C@@H]2CCCC[C@@H]2CN1C[C@@H](O)[C@H](Cc1ccccc1)NC(=O)[C@H](CC(N)=O)NC(=O)c1ccc2ccccc2n1`, the outcome in assay [9] and in [3] was inactive. In addition, the max response in assay [4] turned out to be 9.91%. Further, the values for the Potency in assay [5] and in assay [7] were 22.4 µM (active) and 35.5 µM (active), respectively.
On to `O=S(=O)(O)O`, for which the max response in assay [1] is -13.7% and 0.0864%; in [4], -14.3% and 12.6%; in [5] it was -0.45% (inactive) and -13.7% (inactive). Further, the compound was classed as inactive in assay [2] and in assay [3]. The activity change % (negative = inhibition) in assay [6] was 16% (inactive) and -10.1% (inactive). For the same compound, the Potency entry in assay [7] and in [8] was “inactive” in each case.
Take `CCOC(C)=O`: the outcome in [9], in assay [10], in assay [2] and in assay [3] was inactive. For the same compound, the max response in [1] was -19.8%. Besides, the activity change % (negative = inhibition) in assay [6] is -2.37% (inactive). Besides, the Potency entry in assay [7] was “inactive”.
Take `CC(C)(C)C1(O)CCN2CC3c4ccccc4CCc4cccc(c43)C2C1` (stereo not drawn): in [7], the Potency was 2.82 µM (active).
On the same count and under the same terms, then `NCc1ccccc1CC(=O)N[C@@H]1C(=O)N2C(C(=O)O)=C(CSc3nnnn3CC(=O)O)CS[C@H]12`, with “inactive”.
For the compound `CC1=C(/C=C/C(C)=C/C=C/C(C)=C/CO)C(C)(C)CCC1`, the outcome in [9], in [10] and in assay [3] was inactive. In addition, the max response is 23.5% and 17% in assay [4]; -17.7% (inactive) and -18.6% (inactive) in assay [5]. Also, in assay [6], the activity change % (negative = inhibition) was 7.96% (inactive) and 4.62% (inactive).
